High-throughput results (PubChem BioAssay)
KCNQ2 block: rat KCNQ2 potassium channel inhibitors, primary screen, cell-based, CHO-K1, FluxOR thallium flux, B-score. Potassium voltage-gated channel subfamily KQT member 2 (Rattus norvegicus), O88943. 20 min; stronger effect = lower value. B-score at 10 µM. 1.1% of 310,000 active;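 active = fluorescence ratio B-score at most minus 3 library SDs, with starting brightness B-score within 2 library SDs, cut at about -5.5 in these data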
Target sequence (O88943 whole entry, looked up): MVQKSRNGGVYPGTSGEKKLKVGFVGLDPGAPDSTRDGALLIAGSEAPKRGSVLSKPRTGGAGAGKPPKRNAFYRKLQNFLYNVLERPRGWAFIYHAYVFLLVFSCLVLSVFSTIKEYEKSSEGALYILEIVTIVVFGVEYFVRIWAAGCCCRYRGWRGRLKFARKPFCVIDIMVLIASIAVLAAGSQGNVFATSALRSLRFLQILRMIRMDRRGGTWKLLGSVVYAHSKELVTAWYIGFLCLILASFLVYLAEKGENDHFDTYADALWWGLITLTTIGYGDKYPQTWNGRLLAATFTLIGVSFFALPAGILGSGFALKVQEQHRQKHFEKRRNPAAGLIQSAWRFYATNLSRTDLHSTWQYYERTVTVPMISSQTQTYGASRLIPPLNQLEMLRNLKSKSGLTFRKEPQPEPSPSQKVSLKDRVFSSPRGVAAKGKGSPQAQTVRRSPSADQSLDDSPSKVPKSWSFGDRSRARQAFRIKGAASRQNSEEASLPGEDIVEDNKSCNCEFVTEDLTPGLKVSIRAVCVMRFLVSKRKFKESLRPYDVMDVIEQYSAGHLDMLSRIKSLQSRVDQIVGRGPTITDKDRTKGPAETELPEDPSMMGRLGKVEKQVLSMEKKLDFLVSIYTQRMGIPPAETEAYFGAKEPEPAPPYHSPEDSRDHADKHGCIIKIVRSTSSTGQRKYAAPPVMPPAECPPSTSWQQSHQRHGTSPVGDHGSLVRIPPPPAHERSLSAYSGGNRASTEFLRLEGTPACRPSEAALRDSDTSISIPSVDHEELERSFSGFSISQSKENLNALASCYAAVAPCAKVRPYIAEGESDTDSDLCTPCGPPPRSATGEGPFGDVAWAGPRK
KCNQ2 enhance: potentiators of rat KCNQ2 potassium channel | 0.54% of 310,000 active | CHO-K1 KCNQ2, FluxOR thallium flux fluorescence; stronger effect = higher value | B-score at 10 µM | AID 2239, 2010 | Potassium voltage-gated channel subfamily KQT member 2 (Rattus norvegicus), O88943;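 active = fluorescence ratio B-score at least 3 SD of library B-scores, with initial fluorescence B-score within 3 of them, cut at about 5.3 in these data; same plate scores as AID 2156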;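 also: B-score of peak minus minimum over baseline fluorescence ratio after K+ and Tl+ stimulus; positive B-score means potentiation of KCNQ2 with more thallium influx and brighter signal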
* hit, by the source's call; i = inactive; / = not tested or not shown. Sampled rows, rich in hits. Any-hit rate of the full collection: about 1.6%.

SMILES | KCNQ2 block | KCNQ2 enhance
CN(C(=O)CC1C(=O)NCCN1CC(c1ccccc1)c1ccccc1)C(C1CC1)C1CC1 (centres undefined) | i | /
Cc1cc2ccccn2c1C(=O)c1ccc([N+](=O)[O-])o1 | i | 1.4
O=C(Nc1ccc(Cl)c(Cl)c1)Nc1ccccc1O | i | 11*
COc1cc(NC(=S)NCCc2ccccc2)c(OC)cc1NC(=O)C(C)C | -5.8* | -5.8
O=C(OC(C(=O)NCc1ccccc1)c1ccccc1F)c1ccco1 (centres undefined) | i | /
O=C(CN1C(=O)COc2ccc(Cl)cc21)Nc1ccccn1 | i | /
Cc1c(Cl)ccc2c(C(=O)NCCN3CCCCC3)cc(-c3ccccn3)nc12 | i | /
COc1ccccc1CNC(=O)c1ccc2nc(N3CCOCC3)sc2c1 | i | /
Cc1cc(C(=O)Nc2cccc(C)c2C)c2ccccc2n1 | -5.8* | -5.8
Clc1ccccc1-c1nnc2n1-c1ccccc1SC2 | i | /
O=c1c2[nH]c3ccccc3c2ncn1CCC1=CCCCC1 | i | /
Clc1cccc(/C=N/Nc2nnc(Cl)c3ccccc23)c1 | i | /
Cc1cc(C(C)(C)C)oc1C(=O)N(CC(=O)NC1CCCC1)c1c(C)cccc1C | -7* | -7
Cc1ccc(S(=O)(=O)c2ccc(C)cc2)cc1 | i | 0.96
CCCCn1c(N)c(N(CCOC)C(=O)CCNC(=O)c2ccccc2Cl)c(=O)[nH]c1=O | i | 0.09
O=c1c2ccccc2nc(-c2ccco2)n1/N=C/c1ccco1 | i | 2.8
COC(=O)C1=C(C)N(Cc2ccccc2)C(=O)/C1=C\c1ccco1 | -5.7* | -5.7
Cc1ccc(CNC(=O)NC23CC4CC(CC(C4)C2)C3)cc1 | i | 11*
O=C(CSc1nnc(-c2ccco2)n1Cc1ccccc1)c1ccccc1 | i | /
CCCCCC(=O)O[C@]1(C(C)=O)CC[C@H]2[C@@H]3CCC4=CC(=O)CC[C@]4(C)[C@H]3CC[C@@]21C | -7.2* | -7.2
O=C(NNc1ccc([N+](=O)[O-])cc1)C1CC1c1ccccc1 (centres undefined) | i | 6.3*
O=[N+]([O-])c1ccc(Oc2ccc(S(=O)(=O)Nc3ccccc3)cc2)cc1 | i | 3.2
COc1cc(C2C(C#N)=C(N)OC3=C2C(=O)CC(C)(C)C3)cc2c1OCO2 (centres undefined) | i | 1.2
CCN(CC1COc2ccccc2O1)C(=O)c1ccc(Cl)c(S(=O)(=O)N2CC(C)OC(C)C2)c1 (centres undefined) | i | /
O=C1NC(c2ccccc2)=C(c2ccc3ccccc3n2)C(c2ccccc2)N1 (centres undefined) | i | /
SMILES | KCNQ2 block | KCNQ2 enhance
CCS(=O)(=O)c1nc2ccccc2n1Cc1ccccn1 | i | /
O=S(=O)(c1ccccc1)N1CCN=C1SCc1c(F)cccc1Cl | -6.3* | -6.3
O=C(CN1C(=O)COc2ccc(S(=O)(=O)N3CCCC3)cc21)NC1CCCCCCC1 | i | 11*
O=C(NCC(=O)N(Cc1ccccc1)C(C(=O)NCC1CCCO1)c1ccccc1)c1cccs1 (centres undefined) | -5.6* | -5.6
CCOc1ccc(NC(=O)CSc2nncc(=O)n2N)cc1 | i | 0.1
CCCC[C@@H]1C[C@H]1[C@@H](NC(=O)c1cccs1)c1ccc(Cl)cc1 | -8* | -8
COCCn1cc(C(=O)N2CCC(C)CC2)c2c3ccccc3n(C)c2c1=O | -5.7* | -5.7
CCn1ccnc1[C@@H]1C[C@H]2CN(Cc3ccccc3OC)C(=O)[C@]23CCCN13 | i | 0.44
N#CNc1nc(O)cc(=O)[nH]1 | i | /
Cc1cc(/C=C2\C(=N)N3N=C(S(C)(=O)=O)SC3=NC2=O)c(C)n1Cc1ccccc1 | i | 1.2
COc1ccc(C(OCC(O)CN(C)C2CCCCC2)c2ccc(OC)cc2)cc1 (centres undefined) | i | /
Cc1nc(NC(=O)CSc2nnc(-c3ccc4c(c3)OCO4)o2)c(Cl)cc1Cl | i | 18*
CC(=O)c1cccc(NC(=O)N2CCC(NC(=O)c3ccco3)CC2)c1 | i | /
O=C(Cn1cc([N+](=O)[O-])ccc1=O)N1CCCc2ccccc21 | i | 0.67
COc1cccc(NC(=O)CCC(=O)Nc2cc(OC)c(NC(=O)c3cccs3)cc2OC)c1 | i | /
COc1cc(NS(=O)(=O)c2ccc(NC(=S)NC(=O)CC(C)C)cc2)nc(OC)n1 | i | 0.64
CC1CCc2c(sc3ncnc(SCC(=O)Nc4ccc(C(=O)O)cc4)c23)C1 (centres undefined) | i | 0.97
Nc1ccc(Sc2ccc([N+](=O)[O-])cc2)cc1 | i | 0.29
CCOC(=O)Cc1csc(NC(=S)NC(=O)c2ccccc2Br)n1 | i | 9.6*
Cc1csc(N2CCCC2c2nc3cc(Cl)c(N4CCCCC4)cc3n2CCCO)n1 (centres undefined) | i | 2.4
Cc1ccc(S(=O)(=O)NCc2ccccc2C)cc1 | i | /
Cc1ccc(NC(=O)NNC(=O)COc2ccc(Cl)cc2)cc1 | i | 0.66
Cc1ccc(C(NC(=O)NC(C)c2ccccc2)C(Cl)(Cl)Cl)cc1F (centres undefined) | i | 17*
CCOC(=O)c1cnn(-c2ccccc2)c1-n1cccc1C(=O)C(=O)Nc1ccccc1C(F)(F)F | -7* | -7
Cc1cccc(C(=O)c2cnc3ccccc3c2-c2ccccc2)c1 | -6.4* | -6.4
SMILES | KCNQ2 block | KCNQ2 enhance
CC1CCCN(C(=O)c2ccc(-c3ccccc3Cl)o2)C1 (centres undefined) | -7.4* | -7.4
CCOC(=O)c1ccc(NC(=O)c2c(N)n(Cc3ccccc3)c(=O)[nH]c2=O)cc1 | i | 1.6
Cc1cc(C)nc(N/N=C/c2ccccc2Cl)n1 | i | 0.47
COC(=O)c1ccc(OCCN2CCCCCC2)cc1 | i | /
CC(=O)c1ccc(-c2nnc(CCC(=O)N3CCCC(C(=O)CC(C)C)C3)o2)s1 (centres undefined) | i | /
Cc1ccc(-n2c(=S)[nH]c3sc4c(c3c2=O)CCC4)cc1 | i | 2
Cn1c(SCC(=O)N2c3ccccc3Sc3ccccc32)nc2ccccc21 | i | /
Cn1c(SCC(=O)N2c3ccccc3CCc3ccccc32)nnc1-c1ccc(O)cc1 | -5.8* | -5.8
O=C(/C=C/c1cccc(Br)c1)N1CCN(c2ccccn2)CC1 | -7.6* | -7.6
O=C(NCCO)C1COc2ccccc2O1 (centres undefined) | i | 0.89
O=C(Nc1ccnn1C1CCN(C(=O)c2cnsn2)CC1)c1cccc(F)c1 | i | 1
COc1ccccc1OCCNC(=O)c1ccc2c(c1)OCCO2 | i | 6.7*
